Experimental data as given in PubChem BioAssay AID743364 (National Center for Advancing Translational Sciences (NCATS), 2014).
Where a SMILES comes first, the peptide text is derived from it. [ ]: non-standard residue; d: D form. Orn = NCCC[C@H](N)C(=O)O

Assay: qHTS profiling of inhibitors of Plasmodium falciparum (3D7) proliferation (acoustic dispense)
Details: P. falciparum 3D7 in erythrocytes, SYBR Green, 72 h; series mostly up to 49.8 µM; activity change: at the top concentration; active means well fitted curve in the direction sought with a large enough effect; inactive means no such curve, though single readings can be large or run the other way

Activity change, inactive:
CC1(CN2CCC(n3c(=O)[nH]c4ccccc43)CC2)OCc2ccccc2-n2cccc21 (centres undefined) -0.657%
C[C@H]1c2cccc(O)c2C(O)=C2C(=O)[C@]3(O)C(O)=C(C(N)=O)C(=O)[C@@H](N(C)C)[C@@H]3[C@@H](O)[C@@H]21 -0.335%
COC1=C2C[C@@H](C)C[C@H](OC)[C@@H](O)[C@@H](C)C=C(C)[C@H](OC(N)=O)[C@@H](OC)C=CC=C(C)C(=O)NC(=CC1=O)C2=O -1.59%
CO[C@H]1C=CC=C(C)C(=O)NC2=CC(=O)C(NCCN(C)C)=C(C[C@@H](C)C[C@H](OC)[C@@H](O)[C@@H](C)C=C(C)[C@@H]1OC(N)=O)C2=O 111%
COCCn1c2c([n+](Cc3cnccn3)c1C)C(=O)c1ccccc1C2=O 0.59%
CS(=O)(=O)CCNCc1ccc(-c2ccc3ncnc(Nc4ccc(OCc5cccc(F)c5)c(Cl)c4)c3c2)o1 29.8%
CCN[C@H]1C[C@H](C)S(=O)(=O)c2sc(S(N)(=O)=O)cc21 -1.4%
CC(C)C[C@H](NC(=O)[C@H](CCc1ccccc1)NC(=O)CN1CCOCC1)C(=O)N[C@@H](Cc1ccccc1)C(=O)N[C@@H](CC(C)C)C(=O)[C@@]1(C)CO1 0.444%
CC(C)Oc1cc(Nc2nc(N[C@@H](C)c3ccc(F)cn3)ncc2Cl)[nH]n1 0.271%
CCC[C@H](Nc1nc(-c2ccc(NC(=O)NCC)c(OC)c2)ncc1C)c1cccnc1 1.52%
CC1(C)N=C(N)N=C(N)N1c1ccc(Cl)cc1 -0.763%
CC[C@H]1OC(=O)[C@H](C)C(=O)[C@H](C)[C@@H](O[C@H]2O[C@H](C)C[C@H](N(C)C)[C@@H]2O)[C@](C)(OC)C[C@@H](C)C(=O)[C@H](C)[C@H]2N(CCCCn3cnc(-c4cccnc4)c3)C(=O)O[C@]12C 0.612%
Cc1cnc(Nc2ccc(CN3CCOCC3)cc2)nc1Nc1cccc(S(=O)(=O)NC(C)(C)C)c1 -2.12%
CCS(=O)(=O)Nc1ccc2[nH]c(O)c(C(=Nc3ccc(CN4CCCCC4)cc3)c3ccccc3)c2c1 -1.12%
Cc1nc2cnc3ccc(C#Cc4cccnc4)cc3c2n1-c1ccc(C(C)(C)C#N)cc1 -0.261%
O=C1C(=O)c2ccccc2C(O)=C1C1CCC(c2ccc(Cl)cc2)CC1 (centres undefined) 0.134%
CCCC[C@@H]1C[C@@H](C(=O)NC([C@H](C)Cl)[C@H]2O[C@H](S)[C@H](O)[C@@H](O)[C@@H]2O)N(C)C1 (some centres undefined) 39.1%
CCC(=O)N1CCN(c2ccc(-n3c(=O)ccc4cnc5ccc(-c6cnc7ccccc7c6)cc5c43)cc2C(F)(F)F)CC1 0.958%
O=C1c2c(O)ccc(O)c2C(=O)c2c(NCCNCCO)ccc(NCCNCCO)c21 -8.46%
CC=C1C2C=C(C)CC1(N)c1ccc(=O)[nH]c1C2 (centres undefined) 106%
CC(C)C[C@@H]1NC(=O)[C@H](CCCN)NC(=O)[C@H](C(C)C)NC(=O)[C@@H]2CCCN2C(=O)[C@@H](Cc2ccccc2)NC(=O)[C@H](CC(C)C)NC(=O)[C@H](CCCN)NC(=O)[C@H](C(C)C)NC(=O)[C@@H]2CCCN2C(=O)[C@@H](Cc2ccccc2)NC1=O (cyclo(V[Orn]L[dF]PV[Orn]L[dF]P)) 1.28%
CN(C(=O)OC(C)(C)C)[C@@H](Cc1ccc(O[S+](=O)([O-])c2cccc3cnccc23)cc1)C(=O)N1CCN(C(=O)OCc2ccccc2)CC1 0.844%
OB1OCc2cc(F)ccc21 5.24%
CCN(CC)Cc1cc(Nc2ccnc3cc(Cl)ccc23)ccc1O -0.785% [at 23.2 µM]
C1CCC(C(CC2CCCCN2)C2CCCCC2)CC1 (centres undefined) 0.0017%
C=C[C@@H]1CN2CCC1C[C@@H]2C(O)c1ccnc2ccc(OC)cc12 (some centres undefined) 4.64%
CCCCN(CCCC)CCC(O)c1cc2c(Cl)cc(Cl)cc2c2cc(C(F)(F)F)ccc12 (centres undefined) 0.183% [at 23.2 µM]
NC(=NCCCCCCN=C(N)N=C(N)Nc1ccc(Cl)cc1)N=C(N)Nc1ccc(Cl)cc1 6.59%
CCCCCCCCCCOc1cc2c(=O)c(C(=O)OCC)c[nH]c2cc1OCC -1.42%
Cc1cn[nH]c1 0.616%
Cc1[nH]c2ccccc2c1CCNCc1ccc(C=CC(=O)NO)cc1 -3.08%
Cn1cc(CNCC2CCN(c3ncc(C(=O)NO)cn3)CC2)c2ccccc21 -1.05%
C[C@H](Cn1cnc2c(N)ncnc21)OCP(=O)(O)O 0.919%
COc1ccc2nc3cc(Cl)ccc3c(Nc3cc(CN4CCCC4)c(O)c(CN4CCCC4)c3)c2n1 -4.07%
